The structures appear in SMILES notation. Out of some 68,000 compounds screened, about 2,700 (4%) showed an effect of 50% or more. This excerpt belongs to a sample that is enriched for strong results.

This assay relates to Plasmodium berghei. The experiment in a line: Screen against P. berghei liver stage (PbLuc), transformed with Luciferase, at 2uM. The class given is functional, HepG2. As to conditions: tested at 2 uM.
On to `CN(CC(=O)Nc1ccncc1)C1CCCN(c2cccnn2)C1` (centres undefined), for which the INHIBITION worked out at 7.13%.

For the compound `CC(=O)Nc1ccc(CNCc2ccc(CS(C)(=O)=O)cc2)cc1`, the INHIBITION is -1.53%. On to `CNC(=O)c1cccc(CNC(C)c2ccc(F)cc2N(C)C)c1` (centres undefined), for which the INHIBITION stood at 55.25%. For `CCCNC(=O)C(C)Oc1ccccc1` (centres undefined), the INHIBITION came out at 64.08%. Turning to `O=C(NCCc1nnc2n1CCC2)NCC1(c2ccc(F)cc2)CC1`, the INHIBITION is given as 81.42%.

For `CC(=O)N1CCCn2nc(CNS(=O)(=O)N3CCC(C)CC3)cc2C1`, the INHIBITION was 47.62%. For the compound `CC(C)N(CCO)C(=O)C1CCC(=O)N(CCc2ccc(Cl)cc2)C1` (centres undefined), the INHIBITION came out at 17.2%. The same measure for `CNC(=O)c1nc(CN2CCOC(C(F)(F)F)C2)no1` (centres undefined): 65.76%; for `CCCc1nc(CNCC2CCCN2c2cccnn2)no1` (centres undefined): 19.76%.

As for `N#CC1(C(=O)NCC2CCC3(CCNCC3)O2)CC1` (centres undefined), the INHIBITION was 49.07%.

For `O=C(NCCn1ccc(-c2ccncc2)n1)C1CC1`, the INHIBITION was -19.3%. The same measure for `CC(C)c1cc(C(=O)NCCN2CCCS2(=O)=O)n[nH]1`: -61.61%. With `CC(C)CC(=O)NCc1cccc(OCCN(C)C2CCOCC2)c1`, the INHIBITION turned out to be 74.08%. In the case of `CC(C)NC(=O)c1nc(Cn2c(C(F)(F)F)nc3ccccc32)no1`, the INHIBITION turned out to be 37.53%.

In the case of `O=C(CCCn1cncn1)N1CCCC1c1noc(C2CC2)n1` (centres undefined), the INHIBITION was 8.65%. As to `CC(C)NC(=O)C1CCc2nnc(CNC(=O)c3ccc(Cl)cc3Cl)n21` (centres undefined), the INHIBITION is 5.75%. With `Cc1ccc(N2C(=O)N[C@@H]3CCN(C(=O)C4CC4)[C@@H]3C2=O)cc1`, the INHIBITION is given as 56.76%. The same measure for `CCc1ncc(C(=O)NCCNc2ccncc2)s1`: -23%.

In the case of `Cc1n[nH]c2ncc(CNC3CCCN(c4ncccn4)C3)cc12` (centres undefined), the INHIBITION turned out to be 42.17%. For the compound `Cc1nccn1CCC1CCN(C2CCC3(CCNCC3)CC2)CC1`, the INHIBITION was 34.52%. As for `N#CC1(C(=O)N2CCCN(Cc3cscn3)CC2)CCCCC1`, the INHIBITION is on record as 7.71%. In the case of `CN(C)C(=O)Cc1ccccc1NCc1noc(-c2ccccc2)n1`, the INHIBITION is recorded as 22.19%. The same measure for `CN(C(=O)c1ncn2c1CN(C)S(=O)(=O)c1ccccc1-2)C1CC1`: 60%; for `CNC(=O)c1cccc(CCNc2ncc(Br)cn2)c1`: 12.41%; for `CC(=O)c1cc(C(=O)NC2(c3ccccc3)CCC2)n(C)c1`: 10.43%.

For `CC(=O)N1CCCC(c2cnc(-c3c(C)nn(C)c3C)cn2)C1` (centres undefined), the INHIBITION came out at 20.08%. The same measure for `CN(C)C(=O)c1cn[nH]c1C1(C)CCCN(Cc2ccccn2)C1` (centres undefined): 70.33%.

Take `CCOc1cc(CNC(=O)c2cnn(CC)c2C(F)(F)F)ccn1`: the INHIBITION came out at -61.54%. As for `Fc1cccc(C2CCCCN2Cc2nc(-c3cnccn3)no2)c1` (centres undefined), the INHIBITION amounted to 58.69%. The same measure for `CCOc1ccccc1CNCC1CCN(CC(C)O)CC1` (centres undefined): 21.43%; for `c1cnc(N2CCC3(CCN(Cc4cccnc4)CC3)CC2)nc1`: 45.82%. Regarding `c1ccn(Cc2nnc3n2CCCN(c2cnccn2)C3)c1`, the INHIBITION is given as -11.68%. Regarding `Cc1nsc(NC2CCOC3(CCCC3)C2)n1` (centres undefined), the INHIBITION turned out to be 62%. Turning to `Cn1ccc(C(=O)NCc2ccc(N3CCCC3)nc2)cc1=O`, the INHIBITION is on record as 9.3%. On to `c1cc(CN2CCC(c3nnc4n3CCCCC4)CC2)c2nonc2c1`, for which the INHIBITION is -60.89%.

As to `CCN(Cc1cccc(F)c1)Cn1nc(C)c2c(C)onc2c1=O`, the INHIBITION worked out at 9.17%. Turning to `COc1ccc(Oc2nccnc2C2CCN(C(C)=O)CC2)cc1`, the INHIBITION is 12%. As to `CC1(C)CN(Cc2csc(CS(C)(=O)=O)n2)Cc2ccccc21`, the INHIBITION stood at 52.98%.

As to `Cn1cc(NC(=O)c2cc3c(s2)CCCC3)cn1`, the INHIBITION is -56.09%. Take `Cc1ccc(CNC2(Cc3cc(-c4ccc(F)cc4)on3)COC2)o1`: the INHIBITION is 44.15%. In the case of `CC(Cn1cccn1)NC(=O)NCCCN1CCCCCC1=O` (centres undefined), the INHIBITION is reported as 48.37%.

`COCCOc1ncccc1C(=O)N1CCCC1Cn1cc(C)cn1` (centres undefined): the INHIBITION was -17.31%. Regarding `O=C(Nc1nnn[nH]1)c1ccc(I)c(F)c1`, the INHIBITION was 15.2%. With `CC(c1ccccn1)N(C)C(=O)NCCn1c(=O)oc2ccccc21` (centres undefined), the INHIBITION is on record as 40.4%. `COc1cc(CCC(=O)NC(C)C)ccc1OCC(F)(F)F`: the INHIBITION worked out at -56.02%. Turning to `Cc1ccc(CN2CC[C@H]3CO[C@H](CN4CCCC4)[C@H]3C2)o1`, the INHIBITION was 50.85%.

As to `CCC[C@@H]1CN(Cc2cnc(-c3cccs3)nc2)C[C@H]1C(=O)O`, the INHIBITION was -9.03%. With `COCCNc1nc2c(c(N3CCn4nc(C)cc4C3)n1)CCNCC2`, the INHIBITION was 51.19%. Turning to `O=C(c1cnc(-c2cccs2)s1)N1CCCC(n2ccnc2)C1` (centres undefined), the INHIBITION is 64.16%.

Take `CC(C)CCN1C[C@@H]2C[C@H](C(=O)Nc3cccnc3)[C@H](C1)O2`: the INHIBITION is on record as 26.76%. Then `CN1CCCC1CNC(=O)CCOc1ccc(Br)cc1` (centres undefined), with -80.31%; and `CCOc1ccc(Cl)cc1C1CCCCN1` (centres undefined), with 14.61%; and `COC(=O)c1ccc(CNCc2cn(C)nc2C)cc1`, with 14.26%. The same measure for `Cc1nn(C)c(Cl)c1CNCc1ccc(OCC(N)=O)cc1`: -5.1%; for `Cc1cc(F)ccc1S(=O)(=O)N1CCN(C)Cc2ccccc21`: 26.62%; for `CCS(=O)(=O)N1C[C@H](c2nc(C)no2)C[C@H]2OCC[C@H]21`: 63.23%. Take `Cc1nc(CC(C)C)cc(C(=O)N2C[C@@H](N(C)C)[C@H](C(C)C)C2)n1`: the INHIBITION was 0.55%.

Regarding `COc1cccc(CN(C)Cc2cc(C#N)ccc2F)c1OC`, the INHIBITION amounted to 56.49%. In the case of `O=C(c1ccc(S(=O)(=O)NCCc2ccccn2)cc1)N1CCCC1`, the INHIBITION is given as 29.41%. Then `CCOCC1CN(C(=O)c2cnoc2C)Cc2cn(C)nc21` (centres undefined), with -10.98%; and `Cc1nc(CN2CCOCC23CCN(c2ccc(C#N)cc2)CC3)cs1`, with -30.38%; and `Cc1cccc(N2CC[C@H]3[C@H]2CCN3C(=O)c2cnn(C)c2)n1`, with 3.56%. With `O=C(C1CCCO1)N1CCc2ncnc(NC3CCC3)c2CC1` (centres undefined), the INHIBITION is given as 46.32%. With `COc1cc(CCC(=O)NC(C)(C)C)ccc1OCC(F)(F)F`, the INHIBITION turned out to be -1.02%.

`CCC(C)n1cnc(S(=O)(=O)N(C)C)c1` (centres undefined): the INHIBITION is -15.03%.

For `CC(C)n1[nH]c(=O)c2c1NC(=O)CC2c1cccnc1` (centres undefined), the INHIBITION is -35.44%. The same measure for `Cc1ccc(C(=O)N(Cc2cccc(F)c2)C2CC2)c(=O)[nH]1`: 63.46%. The same measure for `CC(C)NC1CCc2[nH]c(=O)ccc2C1` (centres undefined): -13.79%. Regarding `Cc1cc(NCC2CCCO2)cc(=O)n1C` (centres undefined), the INHIBITION was -0.15%. `O=C(c1ccc(O)nc1)N1CCN(C(=O)c2ccc(F)c(F)c2)CC1`: the INHIBITION is listed as -18.09%. Consider `CC1CN(C)c2ccccc2CN1C(=O)NCc1ccon1` (centres undefined), for which the INHIBITION is listed as 16.79%. Take `Cc1ccccc1NC(=O)N1CCN(Cc2noc(C3CC3)n2)CC1`: the INHIBITION was 71.93%.

`Cc1nc(C)n(C2CCCN(C(=O)c3csnn3)C2)n1` (centres undefined): the INHIBITION is on record as 53.45%. Take `Cc1ccc2c(c1)C(=O)NCC1(CCN(C(=O)c3cc(C)no3)CC1)O2`: the INHIBITION came out at 9.51%.

Consider `COc1ccc(CC(=O)N2CCCC(n3nc(C)cc3C)C2)cc1F` (centres undefined), for which the INHIBITION is listed as 6.3%. Consider `COc1nn(C)c2c1CCCN(C(=O)c1ccc(C)c(F)c1)C2`, for which the INHIBITION worked out at -128.25%. `CCS(=O)(=O)N1CCOC2(CCCN(c3ccccn3)C2)C1` (centres undefined): the INHIBITION turned out to be 29.45%. Consider `CCOCc1cnc2n1CCN(C(=O)Cc1cccs1)C2C` (centres undefined), for which the INHIBITION is on record as -24.63%. Consider `Cn1cc(CNC2CCc3c(ccc(=O)n3Cc3cccnc3)C2)cn1` (centres undefined), for which the INHIBITION was 17.69%. For the compound `CC(C)n1cnnc1CCNCc1cn(CCC(N)=O)c2ccccc12`, the INHIBITION is recorded as -9.3%.

For the compound `Cc1nnc2n1CCN(Cc1nc(-c3ccoc3)no1)C2`, the INHIBITION is -25.13%. For the compound `Cc1nsc(C(=O)NCCc2ccc(S(N)(=O)=O)cc2)n1`, the INHIBITION stood at -43.28%.

`Cc1nc(CCNC(=O)NC2CCN(c3ncccn3)CC2)cs1`: the INHIBITION is on record as -17.45%. Take `CCOCCn1c(=O)[nH]c2cc(C(=O)N(C)Cc3nc(C)c[nH]3)ccc21`: the INHIBITION is on record as 11.64%. Turning to `CCCN1CCC(c2nc3ccc(-c4ccccc4)cn3n2)CC1`, the INHIBITION is reported as 13.16%. The same measure for `CC(C)(C)OC(=O)N1CCC(NCc2cnn(C(C)(C)C)c2)CC1`: -13.89%. With `Cn1c(CN2CCCC2)nnc1C1CCCN(C(=O)C2CCOCC2)C1` (centres undefined), the INHIBITION is recorded as -19.54%. Consider `Cc1cnn(C2CCCN(C(=O)c3ccc(N4CCCC4)nn3)C2)c1` (centres undefined), for which the INHIBITION was -104.9%.

As to `Nc1no[n+]([O-])c1C(=O)NCc1ccco1`, the INHIBITION worked out at 84.12%.

In the case of `N#CCCN(CCC#N)C(=O)CN1CCCC1Cc1cccc(F)c1` (centres undefined), the INHIBITION came out at -43.03%. For the compound `Cc1n[nH]c(C2CN(C(=O)c3cc(C)sc3C)CCO2)n1` (centres undefined), the INHIBITION is listed as 40.13%.

For the compound `O=C(O)c1c(NC2CCC2)ncc2c1CCN(C1CCOC1)C2` (centres undefined), the INHIBITION is recorded as 45.12%.

Consider `Cn1nccc1C(=O)Nc1cc(C(F)(F)F)c[nH]c1=O`, for which the INHIBITION is listed as -27.71%. With `CNC(=O)c1cccc(CNC(C)c2cc(C)ccc2OC(F)F)c1` (centres undefined), the INHIBITION was determined as 25.55%. Then `Cc1noc(Cl)c1CCC(=O)N1CCN(Cc2ccncc2)CC1`, with 62.13%; and `COc1ccc2c(C)nc(N3CCN([C@H]4CCCC[C@@H]4O)CC3)nc2c1`, with -104.21%; and `CO[C@H]1CC[C@H]2[C@H]1OCCN2CCOCc1ccccc1`, with -4.99%. As for `CC(NCc1cccc(COC2CCCC2)c1)c1cnn(C)c1` (centres undefined), the INHIBITION is 12.83%. As for `CCS(=O)(=O)N(C)C1CCN(C(=O)c2cccc(Cl)c2)CC1`, the INHIBITION came out at -41.98%. As to `CCCS(=O)(=O)N1CC[C@H]2O[C@@H](c3nc(C)no3)CC[C@H]21`, the INHIBITION is -71.5%. With `O=c1[nH]nc(C2CC2)n1-c1cccc(Cl)c1`, the INHIBITION is -21.72%. Turning to `Cc1ccc(CN2CCCN(Cc3cscn3)CC2)cc1`, the INHIBITION is recorded as -6.56%. As to `O=C(C1CCOC1)N1CCN(Cc2ccncc2)c2ncccc2C1` (centres undefined), the INHIBITION is 31.08%. `CNC(=O)C1CCCN(c2nc(-c3ccco3)nc3c2CCNCC3)C1` (centres undefined): the INHIBITION is -44.93%.
